Bioassay records: PubChem, Broad Institute
In the library only some 6.8% were active in any assay of this set; here they are far more common.
T cruzi growth: inhibitors of T. cruzi proliferation; T. cruzi beta-gal in NIH3T3, GalScreen luminescence, 90 h; inhibition, % at 8.34 µM; 77,000 tested, 5.9% active;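 active = mean inhibition above about 93%, with at least 55% of replicates each passing it, limit read from the data, passing the limit was not always enough; inconclusive = only one of those two conditions holds; inactive = neither condition holds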
Pf Dd2 growth: P. falciparum Dd2 growth inhibition; AID 1159554; activity change, % at 10 µM; 94,000 tested, 2.3% active; SYBR Green, 72 h; active compounds read low; in the data active = activity change below about -80%; inconclusive = no clear call, values can overlap the other calls
C diff HTS: C. difficile growth inhibition; AID 1259249; 86,000 tested, 0.25% active; growth activity, negative = inhibition, % at 16 µg/mL (by protocol); Clostridium difficile clinical isolate growth, OD600, 24 h; active compounds read low;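 active = mean growth activity at or below -80% and every replicate also at or below -80%; inconclusive = mean at or below -80% but some replicate above -80%; inactive = mean growth activity above -80%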;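 note: 0% = DMSO wells and -100% = levofloxacin 16 µg/mL wells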
Active calls of the source: *; ? = inconclusive; . = no result given; ! = not confirmed by another sample.

SMILES	T cruzi growth	Pf Dd2 growth	C diff HTS
COc1ccc(NC(=O)Nc2ccc3c(c2)C(=O)N([C@@H](C)CO)C[C@@H](C)[C@H](CN(C)C(=O)Nc2ccc(F)cc2)OCCCC[C@H](C)O3)cc1	.	-4	-2
CC(C)CC#Cc1cnc2c(c1)C(=O)N([C@H](C)CO)C[C@H](C)[C@@H](CN(C)Cc1ccc(F)cc1)O2	48	-30	5
C[C@H]1CN([C@@H](C)CO)C(=O)c2c(c3ccccc3n2C)-c2ccccc2CO[C@H]1CN(C)Cc1ccc(Cl)c(Cl)c1	.	-77	9
O=C1CNC[C@@H]2[C@@H](c3ccc(C4=CCCCC4)cc3)[C@H](CO)N12	.	19	5
Cc1nn(C)cc1NC(=O)C[C@@H]1CC[C@H]2[C@H](COc3ccc(NC(=O)C4CCOCC4)cc3C(=O)N2C)O1	8	.	-7
Cc1ccc(S(=O)(=O)N(C)C[C@H]2Oc3cc(C#Cc4ccccc4)ccc3S(=O)(=O)N([C@H](C)CO)C[C@@H]2C)cc1	.	-49	3
C[C@@H](NC(=O)[C@@H]1[C@@H](CO)[C@@H]2Cn3c(ccc(-c4ccncc4)c3=O)[C@@H]2N1C)c1ccccc1	34	.	17
O=C(C[C@H]1C[C@H]2c3cc(NC(=O)NC4CCCC4)ccc3O[C@H]2[C@@H](CO)O1)NCc1ccncc1	-14	17	4
C[C@@H]1CCCCO[C@H](CN(C)C(=O)Nc2ccc(C(F)(F)F)cc2)[C@@H](C)CN([C@H](C)CO)C(=O)c2cc(NC(=O)Nc3ccc4c(c3)OCO4)ccc2O1	107*	-38	1
Cc1ccccc1S(=O)(=O)N1[C@@H](C#N)[C@@H](c2ccc(C#CC3CCCC3)cc2)[C@@H]1CO	.	-71	18
COc1ccc2c3c([nH]c2c1)[C@H](CO)N(C(=O)Nc1ccc(F)cc1)CC31CCN(S(=O)(=O)c2ccccc2)CC1	.	-88*	9
COc1ccc2c3c([nH]c2c1)[C@H](CO)N(Cc1cccnc1)CC31CCN(C(=O)CN(C)C)CC1	.	-86*	1
CN1c2ccc(C#Cc3ccc(F)cc3)cc2[C@@H]2[C@@H](CCN2C(=O)CN2CCOCC2)[C@H]1CO	91	-34	0
C[C@@H]1CCCCO[C@@H](CN(C)C(=O)C2CCCCC2)[C@@H](C)CN([C@@H](C)CO)C(=O)c2cc(NC(=O)C3CCCCC3)ccc2O1	38	-85*	-1
Cc1ccccc1S(=O)(=O)N1CCCCN2[C@H](CO)[C@@H](c3ccc(-c4cccnc4)cc3)[C@H]2C1	39	-28	-3
COc1ccc(NC(=O)N(C)C[C@@H]2Oc3ncc(C#Cc4ccccc4)cc3C(=O)N([C@H](C)CO)C[C@@H]2C)cc1	55	-45	27
COc1ccc(S(=O)(=O)N(C)C[C@@H]2OCCCC[C@H](C)Oc3ccc(NS(=O)(=O)c4ccc(Cl)cc4)cc3C(=O)N([C@@H](C)CO)C[C@@H]2C)cc1	.	-59	-1
CN1CCN(C(=O)C[C@H]2CC[C@H]3[C@@H](COC[C@H](O)CN3C(=O)Nc3cc(Cl)cc(Cl)c3)O2)CC1	-24	1	.
C[C@H](CO)N1C[C@H](C)[C@H](CN(C)Cc2ccc(C(F)(F)F)cc2)OCc2ccccc2-c2c(n(C)c3ccccc23)C1=O	.	-83*	1
COc1ccc(CN2CC3(C2)CN(C(=O)CN(C)C)[C@H](CO)c2[nH]c4cc(OC)ccc4c23)cc1	.	-88*	6
C[C@@H]1CN([C@@H](C)CO)C(=O)c2c(c3ccccc3n2C)-c2ccccc2CO[C@@H]1CN(C)C(=O)c1cc(Cl)cc(Cl)c1	.	-87*	-4
CO[C@@H]1CN(C)C(=O)c2ccc(NC(=O)Nc3ccccc3F)cc2OC[C@@H](C)N(CC2CC2)C[C@H]1C	72	-88*	.
COc1ccc(S(=O)(=O)Nc2ccc3c(c2)C(=O)N([C@@H](C)CO)C[C@H](C)[C@@H](CN(C)C(=O)Nc2ccc(F)cc2)O3)cc1	26	-7	-3
COc1ccc(NC(=O)N2CCCCN3[C@H](CO)[C@H](c4ccc(-c5ccccc5F)cc4)[C@@H]3C2)cc1	30	-85*	-15
C[C@@H]1CN([C@H](C)CO)C(=O)c2cccc(NC(=O)CCCCCC(=O)Nc3ccccc3N)c2O[C@@H]1CN(C)C	.	-42	1
SMILES	T cruzi growth	Pf Dd2 growth	C diff HTS
C/C=C/c1ccc([C@H]2[C@@H](CO)N(c3nc(C)c(C)s3)[C@@H]2CNCC(C)C)cc1	.	-96*	33
CN(C)CC(=O)Nc1ccc2c(c1)[C@H]1C[C@@H](CC(=O)NC3CCCCC3)O[C@@H](CO)[C@H]1O2	-49	23	.
Cc1ccc(S(=O)(=O)Nc2ccc3c(c2)C(=O)N([C@H](C)CO)C[C@@H](C)[C@@H](CN(C)C(=O)NC2CCCCC2)OCCCC[C@@H](C)O3)cc1	68	-68	1
O=C(c1cccc(F)c1)N1CC(=O)N2[C@H](C1)[C@@H](c1ccc(-c3cccnc3)cc1)[C@@H]2CO	.	-88*	-3
COC(=O)c1ccc(CN2CC(=O)N3[C@H](CO)[C@@H](c4ccc(-c5ccccc5F)cc4)[C@H]3C2)cc1	.	-83*	-5
C[C@@H]1CN([C@@H](C)CO)C(=O)c2cc(NC(=O)Nc3ccc(C(F)(F)F)cc3)ccc2O[C@@H](C)CCCCO[C@H]1CN(C)C	14	15	13
C[C@@H]1CCCCO[C@@H](CN(C)S(=O)(=O)c2ccc(Cl)cc2)[C@@H](C)CN([C@H](C)CO)C(=O)c2cc(NC(=O)Cc3ccccc3)ccc2O1	45	-83*	5
C[C@H]1CN([C@@H](C)CO)C(=O)c2cccc(NS(=O)(=O)c3ccc(F)cc3)c2O[C@H]1CN(C)C	.	9	-4
Cc1ccc(S(=O)(=O)N(C)C[C@H]2OCCCC[C@H](C)Oc3ccc(NC(=O)Nc4ccc5c(c4)OCO5)cc3C(=O)N([C@H](C)CO)C[C@H]2C)cc1	.	-73	.
CC(C)CC#Cc1ccc([C@@H]2[C@@H](CO)N3C(=O)CN(S(=O)(=O)c4ccccc4)C[C@H]23)cc1	.	-7	19
C[C@@H]1CN([C@H](C)CO)S(=O)(=O)c2ccc(C#CC3CC3)cc2O[C@H]1CN(C)C(=O)c1cccc(F)c1	.	-46	23
CCNC(=O)C[C@@H]1CC[C@H]2[C@@H](COC[C@@H](O)CN2C(=O)Nc2ccc(C(F)(F)F)cc2)O1	-63	-32	-100*
CCCC#Cc1ccc([C@H]2[C@@H](CO)N3CCCCN(S(=O)(=O)CC)C[C@@H]23)cc1	68	-24	2
CCCN(C)C[C@H]1OCCCC[C@@H](C)Oc2ccc(NC(=O)Nc3ccc(C(F)(F)F)cc3)cc2C(=O)N([C@H](C)CO)C[C@H]1C	17	-83*	-108*
COc1ccc(S(=O)(=O)N2CCC3(CC2)CN(Cc2ccncc2)[C@H](CO)c2[nH]c4cc(OC)ccc4c23)cc1	.	-88*	-8
COc1ccc(NC(=O)N(C)C[C@H]2Oc3ccc(NS(=O)(=O)c4ccc(C)cc4)cc3CC(=O)N([C@H](C)CO)C[C@@H]2C)cc1	18	19	.
N#C[C@@H]1[C@@H](c2ccc(-c3cccc(F)c3)cc2)[C@@H](CO)N1C(=O)NC1CCCC1	91	-20	-1
CNC[C@@H]1Oc2ccc(NS(=O)(=O)c3ccccc3)cc2C(=O)N([C@H](C)CO)C[C@@H]1C	.	12	0
C[C@H](CO)N1C[C@H](C)[C@H](CN(C)S(=O)(=O)c2ccccc2)OCc2ccccc2-c2c(n(C)c3ccccc23)C1=O	.	-36	-9
C[C@@H]1CN([C@H](C)CO)S(=O)(=O)c2ccc(C#CC(C)(C)O)cc2O[C@@H]1CN(C)C(=O)C1CC1	-21	21	.
